A short description of assay [1]: NCI Yeast Anticancer Drug Screen. Data for the rad50 strain (AID 155).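 Note: 0% = growth of vehicle-only cultures of the same strain.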 The note with it: S. cerevisiae rad50 strain growth inhibition, active compounds read high. A digest of the protocol: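 Relative growth inhibition (compound vs vehicle) was measured in yeast with a defined repair-gene alteration.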
Assay [2] in a line: NCI Yeast Anticancer Drug Screen. Data for the mec2-1 strain (AID 157). The following applies: S. cerevisiae mec2-1 strain, active compounds read high. A digest of the protocol: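 Cells of the genetically defined mec2-1 yeast strain are incubated with test compound. Inhibition of growth is calculated against vehicle-treated controls.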
A short description of assay [3]: NCI Yeast Anticancer Drug Screen. Data for the sgs1 mgt1 strain (AID 161).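 Note: 0% = growth of cultures given vehicle only.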 The note with it: S. cerevisiae sgs1 mgt1 strain, active compounds read high. A digest of the protocol: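 Read-out: growth inhibition vs vehicle controls. Cells: mutant yeast strain deficient in DNA damage repair.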
Assay [4] is described as follows: NCI Yeast Anticancer Drug Screen. Data for the cln2 rad14 strain (AID 165).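 Note: 0% = growth equal to vehicle treated cultures.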 The following applies: S. cerevisiae cln2 rad14 strain, active compounds read high. Summed up:
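The screen exposed genetically defined yeast (cln2 rad14) to test compounds and scored growth inhibition relative to vehicle-treated controls.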

The nature of assay [5]: NCI Yeast Anticancer Drug Screen. Data for the bub3 strain (AID 167). The following applies: S. cerevisiae bub3 mutant strain, active compounds read high. A digest of the protocol: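 Screening used yeast with an engineered genetic alteration affecting cell cycle control. Compound-exposed cultures were compared with vehicle cultures, and reduced growth was taken as inhibition.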

Assay [6] can be described thus: NCI Yeast Anticancer Drug Screen. Data for the mlh1 rad18 strain (AID 175). The note with it: S. cerevisiae mlh1 rad18 strain growth inhibition, active compounds read high. A digest of the protocol: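 Compound-treated yeast growth, normalised to vehicle controls. Strain bears defined DNA repair mutations.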
[7] abbreviates: at 5.0 µM (retest, dose inferred, filed as 0.5).
[8] abbreviates: at 50.0 µM (retest, dose inferred, filed as 5.0).

The panel holds about 79,000 compounds, 15% with a hit somewhere; the sample as a whole holds those more often. Values without a mark were called inactive. Calls of active or inactive are those of the source. Cut-off read from the data, not from the text of the source: active = growth inhibition above about 70%; inactive = the rest.

In the case of `O=C(NCCCCCCNC(=O)n1cc(F)c(=O)[nH]c1=O)NCCCOCCOCCOCCOCCOCCOCCOCCOCCOCCOCCOCCOCCOCCOCCOCCOCCOCCOCCOCCOCCOCCCNC(=O)C(O)C(O)C(O)C(O)CO` (stereo not given), the growth inhibition in assay [1] (setting [7]) was 6%; in assay [1] (setting [8]) it was 31%; in assay [1] (at 50.0 µM), 42.2%; in assay [2] (setting [7]) it was 4%; in assay [2] (setting [8]) it was 60%; in assay [2] (at 50.0 µM), 82% (active). Further, the growth inhibition is 23% in assay [3] (setting [7]); 87% (active) in assay [3] (setting [8]); 76.8% (active) in assay [3] (at 50.0 µM); 33% in assay [4] (setting [7]); 8% in assay [4] (setting [8]); 24.4% in assay [4] (at 50.0 µM). Also, the growth inhibition in assay [5] (setting [7]) was 11%; in assay [5] (setting [8]), 34%; in assay [5] (at 50.0 µM) it was -4.9%; in assay [6] (setting [7]) it was 7%; in assay [6] (setting [8]), 35%; in assay [6] (at 50.0 µM), -10.8%.

`O=Cc1cc(O)ccc1Br`: the growth inhibition is 33% in assay [1] (setting [7]); 96% (active) in assay [1] (setting [8]); 71.3% (active) in assay [1] (at 50.0 µM); 28% in assay [2] (setting [7]); 96% (active) in assay [2] (setting [8]); 76.8% (active) in assay [2] (at 50.0 µM). Also, the growth inhibition in assay [3] (setting [7]) is 37%; in assay [3] (setting [8]), 97% (active); in assay [3] (at 50.0 µM), 91.6% (active); in assay [4] (setting [7]), 29%; in assay [4] (setting [8]), 58%; in assay [4] (at 50.0 µM), 82.7% (active). The growth inhibition was 40% in assay [5] (setting [7]); 99% (active) in assay [5] (setting [8]); 89.3% (active) in assay [5] (at 50.0 µM); 32% in assay [6] (setting [7]); 98% (active) in assay [6] (setting [8]); 79.6% (active) in assay [6] (at 50.0 µM).

Turning to `O=c1[nH]c(=S)[nH]c(-c2ccccc2)c1Cc1c(O)ccc2ccccc12`, the growth inhibition in assay [1] (setting [7]) was -15%; in assay [1] (setting [8]), 74% (active); in assay [1] (at 50.0 µM), 88.7% (active); in assay [2] (setting [7]), 32%; in assay [2] (setting [8]), 40%; in assay [2] (at 50.0 µM) it was 89.6% (active). The growth inhibition in assay [3] (setting [7]) was -10%; in assay [3] (setting [8]) it was 65%; in assay [3] (at 50.0 µM), 84.3% (active); in assay [4] (setting [7]), -17%; in assay [4] (setting [8]), 41%; in assay [4] (at 50.0 µM) it was 75.2% (active). Also, the growth inhibition in assay [5] (setting [7]) was -15%; in assay [5] (setting [8]), 57%; in assay [5] (at 50.0 µM), 80.8% (active); in assay [6] (setting [7]), -4%; in assay [6] (setting [8]) it was 60%; in assay [6] (at 50.0 µM) it was 79.7% (active).

Turning to `CC1=C(C(=O)Nc2cccc(Cl)c2)C(c2ccccc2O)C(C(=O)Nc2cccc(Cl)c2)=C(C)N1`, the growth inhibition was 25% in assay [1] (setting [7]); 25% in assay [1] (setting [8]); 55.6% in assay [1] (at 50.0 µM); 14% in assay [2] (setting [7]); 14% in assay [2] (setting [8]); 65% in assay [2] (at 50.0 µM). Further, the growth inhibition in assay [3] (setting [7]) was 9%; in assay [3] (setting [8]) it was 9%; in assay [3] (at 50.0 µM) it was 56.5%; in assay [4] (setting [7]), 10%; in assay [4] (setting [8]), 10%; in assay [4] (at 50.0 µM), 59.2%. Also, the growth inhibition in assay [5] (setting [7]) is 12%; in assay [5] (setting [8]) it was 12%; in assay [5] (at 50.0 µM), 57.9%; in assay [6] (setting [7]), 25%; in assay [6] (setting [8]), 25%; in assay [6] (at 50.0 µM), 32.3%.

In the case of `COC(=O)c1c(C(N)=O)c(C)n(NC(=O)c2ccccc2)c1C`, the growth inhibition in assay [1] (setting [7]) is -6%; in assay [1] (setting [8]) it was 4%; in assay [1] (at 50.0 µM), 5.75%; in assay [2] (setting [7]), -5%; in assay [2] (setting [8]), -1%; in assay [2] (at 50.0 µM), 2.7%. Also, the growth inhibition in assay [3] (setting [7]) was -6%; in assay [3] (setting [8]) it was 0%; in assay [3] (at 50.0 µM) it was 11.1%; in assay [4] (setting [7]) it was -4%; in assay [4] (setting [8]) it was 6%; in assay [4] (at 50.0 µM) it was 38.9%. Besides, the growth inhibition in assay [5] (setting [7]) was -4%; in assay [5] (setting [8]), 3%; in assay [5] (at 50.0 µM), -2.65%; in assay [6] (setting [7]) it was -4%; in assay [6] (setting [8]), 0%; in assay [6] (at 50.0 µM) it was 11.5%.

Turning to `CC(=O)OCC1(O)OCC(OC(C)=O)C(OC(C)=O)C1OC(C)=O` (stereo not given), the growth inhibition is 18% in assay [1] (setting [7]); -21% in assay [1] (setting [8]); 12.2% in assay [1] (at 50.0 µM); -15% in assay [2] (setting [7]); -20% in assay [2] (setting [8]); -2.6% in assay [2] (at 50.0 µM). The growth inhibition in assay [3] (setting [7]) was -4%; in assay [3] (setting [8]) it was 9%; in assay [3] (at 50.0 µM) it was 12.6%; in assay [4] (setting [7]), 27%; in assay [4] (setting [8]), -36%; in assay [4] (at 50.0 µM), -2.65%. Moreover, the growth inhibition in assay [5] (setting [7]) was 6%; in assay [5] (setting [8]), -25%; in assay [5] (at 50.0 µM), 7.9%; in assay [6] (setting [7]), -4%; in assay [6] (setting [8]), -14%; in assay [6] (at 50.0 µM), 12.9%.

With `CC(C)(c1ccccc1)c1ccc2[nH]c(C(C)(C)c3ccccc3)c(CC(=O)O)c2c1`, the growth inhibition in assay [1] (setting [7]) is 2%; in assay [1] (setting [8]) it was 93% (active); in assay [1] (at 50.0 µM) it was 93.7% (active); in assay [2] (setting [7]) it was 10%; in assay [2] (setting [8]) it was 80% (active); in assay [2] (at 50.0 µM), 69.5%. In addition, the growth inhibition in assay [3] (setting [7]) is 10%; in assay [3] (setting [8]), 96% (active); in assay [3] (at 50.0 µM), 85.7% (active); in assay [4] (setting [7]), 0%; in assay [4] (setting [8]), 95% (active); in assay [4] (at 50.0 µM) it was 96% (active). Moreover, the growth inhibition in assay [5] (setting [7]) was -3%; in assay [5] (setting [8]) it was 96% (active); in assay [5] (at 50.0 µM) it was 94.8% (active); in assay [6] (setting [7]), 17%; in assay [6] (setting [8]) it was 96% (active); in assay [6] (at 50.0 µM) it was 96% (active).

Turning to `CCN(CC)CCNc1ccc2nnn3c4ccc([N+](=O)[O-])cc4c(=O)c1c23`, the growth inhibition is 16% in assay [1] (setting [7]); 35% in assay [1] (setting [8]); 66.5% in assay [1] (at 50.0 µM); 1% in assay [2] (setting [7]); 12% in assay [2] (setting [8]); 26% in assay [2] (at 50.0 µM). Moreover, the growth inhibition in assay [3] (setting [7]) is 5%; in assay [3] (setting [8]) it was 15%; in assay [3] (at 50.0 µM), 66%; in assay [4] (setting [7]), 24%; in assay [4] (setting [8]) it was 27%; in assay [4] (at 50.0 µM), 36.2%. For the same molecule, the growth inhibition in assay [5] (setting [7]) is 9%; in assay [5] (setting [8]), 35%; in assay [5] (at 50.0 µM) it was 37.9%; in assay [6] (setting [7]), 11%; in assay [6] (setting [8]), 30%; in assay [6] (at 50.0 µM), 76% (active).

Take `O=c1oc2cc(N=Cc3ccc4c(c3)OCO4)ccc2c2ccccc12`: the growth inhibition in assay [1] (setting [7]) is -3%; in assay [1] (setting [8]), 39%; in assay [1] (at 50.0 µM), 80.7% (active); in assay [2] (setting [7]) it was 1%; in assay [2] (setting [8]), 24%; in assay [2] (at 50.0 µM) it was 8.65%. Besides, the growth inhibition in assay [3] (setting [7]) is -7%; in assay [3] (setting [8]), 4%; in assay [3] (at 50.0 µM), 0.25%; in assay [4] (setting [7]), -17%; in assay [4] (setting [8]) it was 8%; in assay [4] (at 50.0 µM), 1.2%. For the same molecule, the growth inhibition in assay [5] (setting [7]) is -4%; in assay [5] (setting [8]), 5%; in assay [5] (at 50.0 µM), 25.6%; in assay [6] (setting [7]) it was 2%; in assay [6] (setting [8]) it was 42%; in assay [6] (at 50.0 µM) it was 24.9%.

For `C[n+]1c(-c2cccc(OCCCCCCCCOc3cccc(-c4c5cc(N)ccc5c5ccc(N)cc5[n+]4C)c3)c2)c2cc(N)ccc2c2ccc(N)cc21`, the growth inhibition in assay [1] (setting [7]) was 99% (active); in assay [1] (setting [8]), 97% (active); in assay [1] (at 50.0 µM) it was 85.3% (active); in assay [2] (setting [7]), 99% (active); in assay [2] (setting [8]), 99% (active); in assay [2] (at 50.0 µM), 88.2% (active). Further, the growth inhibition in assay [3] (setting [7]) is 97% (active); in assay [3] (setting [8]), 98% (active); in assay [3] (at 50.0 µM), 89.8% (active); in assay [4] (setting [7]), 98% (active); in assay [4] (setting [8]), 97% (active); in assay [4] (at 50.0 µM), 89.8% (active). Further, the growth inhibition in assay [5] (setting [7]) is 99% (active); in assay [5] (setting [8]), 98% (active); in assay [5] (at 50.0 µM) it was 88.5% (active); in assay [6] (setting [7]), 96% (active); in assay [6] (setting [8]) it was 97% (active); in assay [6] (at 50.0 µM) it was 89.3% (active).

These data come from PubChem BioAssay (NCI).
